# High-throughput results (PubChem)
# SENP8 block-1: blocks human SENP8 cleavage of Nedd8 substrate; Q96LD8; recombinant SENP8, Nedd8 substrate fluorescence; inhibition, % at 20 µM; hit rate 0.64% among 360,000; AID 602440; in the data active means inhibition mostly above about 40%, no sharp cut-off; inactive means mostly below about 27%
# HSP90 refold inh: inhibitors of HSP90 luciferase refolding in rabbit reticulocyte lysate | inhibition, % at 5.6 µM | hit rate 0.91% among 290,000 | luciferase refolding luminescence, 3 h;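 active means inhibition above the screen-wide mean plus 3 SD, computed separately per campaign, cut at about 16% in these data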;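 further: 0% = DMSO wells and 100% = 60 µM geldanamycin wells; inhibitors lower the luminescence because luciferase stays unfolded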
# SENP8 block-2: SENP8 protease inhibition. Q96LD8. hit rate 1.2% among 330,000. purified SENP8, Z-RLRGG-aminoluciferin cleavage, luminescence. inhibition, % at 10 µM. AID 2540; in the data active means inhibition above about 50%
# SENP6 block: inhibitors of human SENP6 protease. Q9GZR1. Recombinant SENP6 catalytic domain, aminoluciferin luminescence. inhibition, % at 10 µM. hit rate 1.8% among 330,000;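 active means inhibition above about 50% at the single tested dose, limit read from the data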;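 further: plate controls were DMSO wells with enzyme for no effect and DMSO wells lacking enzyme for full effect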
# SENP7 inh: inhibitors of human SENP7 protease | inhibition, % at 5 µM | hit rate 1.5% among 330,000 | recombinant SENP7, Z-RLRGG-aminoluciferin luminescence, 40 min | AID 434973 | Q9BQF6;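 active means inhibition above about 50% at the single test dose, limit read from the data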;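 further: plate controls were DMSO with enzyme for no effect and no enzyme buffer wells for full effect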
# Target sequence (Q9BQF6 706-1050 limits assumed): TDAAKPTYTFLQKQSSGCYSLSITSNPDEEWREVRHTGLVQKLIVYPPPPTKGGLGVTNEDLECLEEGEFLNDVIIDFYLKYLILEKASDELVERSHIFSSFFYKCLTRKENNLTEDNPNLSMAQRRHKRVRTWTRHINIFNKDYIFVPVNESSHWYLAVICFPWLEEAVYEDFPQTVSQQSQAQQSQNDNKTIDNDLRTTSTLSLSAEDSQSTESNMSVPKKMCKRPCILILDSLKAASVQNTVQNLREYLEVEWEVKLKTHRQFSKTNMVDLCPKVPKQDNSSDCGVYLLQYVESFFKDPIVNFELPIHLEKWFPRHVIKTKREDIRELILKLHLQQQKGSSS
# SENP8 conf: confirmation of human SENP8 protease inhibitors. shares compounds with SENP7 inh. Recombinant SENP8, Z-RLRGG-aminoluciferin luminescence, 60 min. inhibition, % at 12.5 µM. hit rate 40% among 6,200;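 active means mean inhibition across replicates above about 50%, limit read from the data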
# SENP6 confirm: human SENP6 inhibition, confirmed | shares compounds with SENP7 inh | recombinant SENP6, Z-RLRGG-aminoluciferin luminescence | inhibition, % at 12.5 µM | hit rate 58% among 6,200
# SENP7 confirm: confirmation of human SENP7 protease inhibitors; shares compounds with SENP7 inh; recombinant SENP7, Z-RLRGG-aminoluciferin luminescence, 40 min; inhibition, % at 12.5 µM; hit rate 69% among 6,200
# Casp3 select: inhibits human caspase-3 in SENP selectivity test | shares compounds with SENP7 inh | purified caspase-3, Z-DEVD-aminoluciferin luminescence, 60 min | inhibition, % at 12.5 µM | hit rate 60% among 6,200;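 active means mean inhibition above about 50%, limit read from the data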;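 further: plate controls were enzyme with DMSO for no effect and wells without caspase-3 for full effect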
# Target sequence (P42574 28-227 limits assumed): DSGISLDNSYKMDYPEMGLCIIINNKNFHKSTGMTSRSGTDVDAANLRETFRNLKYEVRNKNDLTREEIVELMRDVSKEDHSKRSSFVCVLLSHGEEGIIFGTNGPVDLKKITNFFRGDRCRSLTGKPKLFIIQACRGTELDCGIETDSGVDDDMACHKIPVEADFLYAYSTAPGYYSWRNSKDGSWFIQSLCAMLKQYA
# SENP luc ctr: counter-screen for SENP inhibitors: luminescence interference; AID 488919; inhibition, % at 12.5 µM; Pre-incubated SENP8/Z-RLRGG-aminoluciferin, luciferase luminescence interference; hit rate 39% among 6,200; shares compounds with SENP7 inh;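 active means mean inhibition above about 50% when retested at one dose, limit read from the data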;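 further: plate controls were DMSO wells with completed reaction for no effect and substrate without enzyme for full effect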
# * marks the source's active call; other numbers are inactive results; i = inactive; x = no result shown. This is a sample that favours compounds with a hit; in the whole collection about 2.7% have one here.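 How the source made its calls, unless noted: active means mean inhibition above about 50% in the one-dose retest (limit read from the data); inactive means the rest.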
SMILES,SENP8 block-1,HSP90 refold inh,SENP8 block-2,SENP6 block,SENP7 inh,SENP8 conf,SENP6 confirm,SENP7 confirm,Casp3 select,SENP luc ctr
CC(C)c1ccc(-c2csc(NC(=O)c3cccs3)c2C(=O)O)cc1,-64,-1,91*,96*,29,11,98*,90*,84*,84*
Cc1ccc(N=C/C(C(=O)C(F)(F)F)=C(\O)c2ccco2)cc1Cl,-246,2,37,68*,59*,-6,0,39,18,54*
C/C(=N\NC(=O)c1ccc(-c2ccccc2)cc1)C1C(=O)c2ccccc2C1=O,28,-3,8,3,1,x,x,x,x,x
O=C(COC(=O)C1CC2CCCC(C1)C2=O)NC(=O)c1ccc(OC(F)F)cc1 (configuration not stated),11,0,-16,-3,-9,x,x,x,x,x
COCCn1c(SCC(=O)Nc2ccc(C)cc2)nc2c(oc3ccccc32)c1=O,3,3,2,-12,2,x,x,x,x,x
C=CCn1c2ccccc2c(=O)c2cc(C#CC[C@@H](C)O)ccc21,i,x,37,56*,30,59*,59*,76*,52*,33
Cc1ccc(Cl)cc1N1CCN(S(C)(=O)=O)CC1,3,-2,-6,4,67*,4,6,14,9,5
CN(C)c1cc(N/N=C/c2ccc(Cl)cc2)nc(N(C)C)n1,-17,4,x,x,x,x,x,x,x,x
Cc1ccc([C@@H]2C[C@H]3CN(Cc4cccc(Cl)c4)C(=O)[C@]34CCCN24)o1,1,-9,4,64*,-5,-14,-11,-11,-6,-11
O=C(CSc1nnc(-c2ccco2)o1)Nc1cccc([N+](=O)[O-])c1,14,0,0,-21,-1,x,x,x,x,x
CC(OC(=O)CN1C(=O)C2CC=CCC2C1=O)C(=O)Nc1ccc(F)cc1Cl (configuration not stated),9,2,-15,0,15,x,x,x,x,x
Clc1ccc(-c2nnc(SCc3ccon3)o2)c(Cl)c1,8,1,61*,70*,57*,11,62*,87*,64*,61*
N/C(=N\OC(=O)c1ccco1)c1cccnc1,-3,2,-6,26,15,x,x,x,x,x
COc1cccc(C(=O)Nc2nnc(-c3cccs3)s2)c1,-483,-2,20,53*,53*,17,16,6,11,5
COCCCNC(=O)CN(c1cc(Cl)ccc1OC)S(=O)(=O)c1ccc(C)c([N+](=O)[O-])c1,17,-2,-10,73*,-6,6,3,-10,-5,-2
CCOC(=O)c1ccc(CNS(=O)(=O)c2c(C)ccc3nsnc23)o1,14,1,-4,-18,6,x,x,x,x,x
Cc1c(NC(=O)/C(C#N)=C/c2c(N3CCCCC3)nc3ccccn3c2=O)c(=O)n(-c2ccccc2)n1C,-14,-2,0,-13,5,x,x,x,x,x
O=C(/C=C/c1ccco1)Nc1sc2c(c1C(=O)O)CCC2,9,-1,84*,92*,44,91*,90*,99*,94*,92*
COCCOCCn1c(CCCO)nc2ccccc21,7,2,11,-10,-1,x,x,x,x,x
O=C1CN(C(=O)COC(=O)c2cccc(Br)c2)c2ccccc2N1,6,x,1,-11,8,x,x,x,x,x
Cc1csc(NC(=O)c2ccc(S(=O)(=O)N(C)c3ccccc3)cc2)n1,4,0,3,-1,-4,x,x,x,x,x
CCOc1cc(/C=C/C(=O)c2ccc(C)cc2)ccc1OCC(=O)N(C)C,-37,-8,-4,-1,5,x,x,x,x,x
CC(C)Nc1ccc(C(CC(N)=O)NC(=O)c2ccc(Br)cc2)cc1[N+](=O)[O-] (configuration not stated),17,x,-4,-5,3,x,x,x,x,x
COc1cccc2sc(Nc3nc(-c4ccccn4)cs3)nc12,-84,-1,42,65*,45,-7,56*,85*,28,12
Cc1c(C(=O)O)cnc2cc(-c3ccc(Cl)cc3)nn12,-374,-6,82*,91*,82*,89*,88*,100*,93*,87*
SMILES,SENP8 block-1,HSP90 refold inh,SENP8 block-2,SENP6 block,SENP7 inh,SENP8 conf,SENP6 confirm,SENP7 confirm,Casp3 select,SENP luc ctr
Brc1ccc(OCc2nc3ccccc3[nH]2)cc1,14,10,56*,62*,66*,49,46,85*,58*,11
CN(C)/C=C/C(=O)c1ccc(Oc2ncccn2)cc1,1,-1,-9,-7,-6,x,x,x,x,x
CCCCNc1nccnc1-c1cccc(C=O)c1,i,x,x,x,x,x,x,x,x,x
CN(C)c1ccc(-c2noc(-c3ccccc3O)n2)cc1,-50,3,27,-25,90*,11,19,17,50,12
Cc1ccc(CN2CCN(Cc3ccncc3)CC2CCO)o1 (configuration not stated),19,2,-9,76*,7,-20,-21,-9,-10,-6
CC(C)COC(=O)c1ccc2c(c1O)C(=O)c1ccccc1C2=O,35,14,37,81*,93*,85*,88*,95*,59*,52*
O=C(c1ccco1)N1CCN(C(c2ccccc2F)c2nnnn2Cc2cccs2)CC1 (configuration not stated),6,-2,-1,2,0,x,x,x,x,x
Clc1c2c(nc3ccccc13)CCC2,4,11,5,-15,2,x,x,x,x,x
CC(=O)c1c(CC(=O)O)[nH]n(-c2nc3ccccc3s2)c1=O,-6,2,87*,84*,88*,86*,83*,97*,95*,83*
CN(CC(=O)Nc1ccccc1Cl)C(=O)CSc1nnc(-c2ccco2)n1C,-1,x,1,-4,0,x,x,x,x,x
CC(=O)Nc1cccc(-c2cn3ccc(C)cc3n2)c1,-391,2,22,38,40,x,x,x,x,x
O=C(COc1ccc(Cl)cc1)Nc1cccc(-c2ccc(N3CCOCC3)nn2)c1,-6,x,12,54*,68*,12,20,23,14,0
O=C(c1ccc(Cl)cc1)N1CCN(c2ccc(N3CCOCC3)nn2)CC1,-498,x,x,x,x,x,x,x,x,x
Cc1ccc2nc(/C(C#N)=C/c3ccc(O)c(O)c3)[nH]c2c1,-163,-2,17,65*,8,54*,48,72*,30,9
CC(=O)Nc1ccc(S(=O)(=O)NCCC(=O)OCC(=O)c2ccc(F)c(F)c2)cc1,6,-1,-4,-3,-10,x,x,x,x,x
O=C(NCc1ccco1)c1sc2cc(F)ccc2c1Cl,14,3,-15,-23,-2,x,x,x,x,x
O=C1C(C=Nc2ccccc2)=C(O)c2ccccc21,32,17*,92*,98*,99*,87*,88*,100*,94*,61*
